Inconclusive results are not listed. Unmarked numbers belong to inactive results. Calls come from the whole dose curve; as a rule, active = well fitted cell-killing curve with a large enough effect in the repeat runs; inconclusive = weak or mixed curves; inactive = no such curve, though single readings can be large or run the other way.
Experiment: qHTS assay to identify small molecule agonists of the peroxisome proliferator-activated receptor delta (PPARd) signaling pathway - cell viability counter screen (AID 743211); note: nearly all actives have a fitted effect of over 55% in size
Conditions: PPARd-bla HEK293H viability, CellTiter-Glo luminescence, 17 h; series mostly up to 62.6 µM; activity change, negative = cytotoxicity: at the top concentration
Source text: U.S. Tox21 Program National Center for Advancing Translational Sciences [NCATS] NIH Chemical Genomics Center [NCGC] U.S. Environmental Protection Agency [EPA] National Institutes of Environmental Health Sciences [NIEHS] National Toxicology Program [NTP] U.S. Food and Drug Administration [FDA] Tox21 Assay Overview: The peroxisome proliferator-activated receptors (PPARs) are lipid-activated transcription factors of the nuclear receptor superfamily with three distinct subtypes namely PPAR alpha, PPAR delta (PPARd) and PPAR gamma. All these subtypes heterodimerizes with Retinoid X receptor (RXR) and have different physiological functions. […] To identify the compounds that activate PPAR-delta signaling, GeneBLAzer PPAR delta UAS-bla HEK293H cell line (Invitrogen, Carlsbad, CA, USA) containing a beta-lactamase reporter gene under the control of an Upstream Activator Sequence (UAS) was used to screen the Tox21 compound library. The cytotoxicity of the Tox21 compound library against the PPARd-bla cell line was tested in parallel by measuring the cell viability using CellTiter-Glo assay (Promega, Madison, WI) in the same wells.
Tox21 Assay Protocol Summary: PPARd-bla cells were dispensed at 3000 cells/6uL/well in 1536-well black wall/clear bottom plates using a Multidrop Combi (Thermo Fisher Scientific, Waltham, MA) dispenser. After the assay plates were incubated at 37 C and 5% CO2 for 5 h, 23 nL of compounds dissolved in DMSO, positive controls or DMSO only was transferred to the assay plate by a Pintool station (Kalypsys, San Diego, CA). The assay plates were incubated at 37C for 17 h. After 1 uL of LiveBLAzerTM B/G FRET substrate was added using a Bioraptr Flying Reagent Dispenser (FRD) workstation (Beckman Coulter, Indianapolis, IN, USA), the plates were incubated at room temperature for 2 h, and fluorescence intensity was measured by an Envision plate reader (PerkinElmer, Shelton, CT). For cell viability readout that measures cytotoxicity, 3 ul/well of CellTiter-Glo reagent was added into the assay plates using a Bioraptr FRD. After 30 min incubation at room temperature, the luminescence intensity in the plates was measured using a ViewLux plate reader (PerkinElmer).
% is set by controls: 0 for no effect and ±100 for the full control effect.

SMILES | activity change, negative = cytotoxicity
CN(CCOc1ccc(NS(C)(=O)=O)cc1)CCc1ccc(NS(C)(=O)=O)cc1 | -0.706%
C=Cc1ccccn1 | -4.04% [at 81.1 µM]
Cc1ccc(S(=O)(=O)O)c(C)c1 | -6.15%
CCCCCCN | -2.06%
CC(C)C(=O)OCCc1ccccc1 | 4.75%
CC(=O)N[C@@H](CCC(=O)O)C(=O)O | 11%
O=C1c2cccc3c2[C@H](CCC3)CN1[C@@H]1CN2CCC1CC2 | -11.6%
NS(=O)(=O)c1ccc(NC(=O)CCC(=O)O)cc1 | -1.2%
CC(=O)/C=C/C1C(C)=CCC(C)C1(C)C (stereo not given) | 6.66%
Oc1ccccc1-c1nnco1 | 2.94%
CCO[Si](CCCS)(OCC)OCC | 5.66%
COc1ccc2nc(SCc3ncc(C)c(OC)c3C)[nH]c2c1 | -6.05%
Nc1ccc([N+](=O)[O-])c(N)c1 | -13%
O=C(O)c1cc(Cl)cc([N+](=O)[O-])c1Cl | 8.98%
CC(=O)OC(C)OC(=O)C(C)c1ccc(-c2ccccc2)c(F)c1 (stereo not given) | 2.28%
CCN(C)C(=O)Oc1cccc([C@H](C)N(C)C)c1 | -0.127%
CC(C)(C)OC(=O)c1ccc(O)cc1 | 0.618%
BrCc1cccc(Oc2ccccc2)c1 | 0.0226%
CC(=C(CCOC(=O)C(C)C)SSC(CCOC(=O)C(C)C)=C(C)N(C=O)Cc1cnc(C)nc1N)N(C=O)Cc1cnc(C)nc1N | 1.49%
COc1ccc(OC)c(Cl)c1 | -32.1%

SMILES | activity change, negative = cytotoxicity
CC1(C)S[C@@H]2[C@H](N=CN3CCCCCC3)C(=O)N2[C@H]1C(=O)O | 6.99%
O=C1c2ccccc2C(=O)N1CCl | 4.66%
COc1ccc(Br)c(C)c1 | -4.39% [at 81.1 µM]
CNC(=O)[C@H]1O[C@@H](n2cnc3c(NCc4cc(Cl)ccc4OCc4cc(C)no4)ncnc32)[C@H](O)[C@@H]1N | -7.06%
COP(=O)(OC)OC(c1ccc(Cl)cc1)P(=O)(OC)OC (stereo not given) | 4.8%
O=C(O)C(=O)Cc1ccccc1 | 0.396%
N[C@@H](COP(=O)(O)O)C(=O)O | 9.54% [at 29.1 µM]
CCCCCOC(=O)CCC | -0.835%
CC(N)C(=O)OC(C)(C)Cc1ccc(Cl)cc1 (stereo not given) | -19.4%
CC1=C(C(=O)O)N2C(=O)[C@@H](NC(=O)[C@H](N)c3ccc(O)cc3)[C@H]2SC1 | 9.66%
CC(C)C(=O)OCc1cccc(OC(=O)[C@@H]2N3C(=O)[C@@H](NC(=O)Cc4ccccc4)[C@H]3SC2(C)C)c1 | 2.58%
NCCS | 1.09%
NCCN1CCOCC1 | 1.38%
O=C(O)Cc1ccc(Cl)cc1Cl | -0.81%
CCOC(=O)c1ccc(OC(=O)CCCCCN=C(N)N)cc1 | -9.78%
Cc1ccccc1C(=O)Nc1ccc(C(=O)N2CCCC(N(C)C)c3ccccc32)cc1 (stereo not given) | -21%
C=C(C)C(=O)OCc1ccccc1 | 1.99%
CCC(CC)CO | -11.8%
O=C1CC(c2ccc(Cl)cc2)CC(=O)N1 | 5.34%
COC(=O)c1ccccc1C(=O)c1ccc(OCCN2CCCCC2)cc1 | -0.27%

Source: PubChem BioAssay (Tox21)
